c-Myc SMM: c-Myc (human) binding. small molecule microarray, His-c-Myc binding, anti-His fluorescence. calls only. 1.5% of 17,000 active. AID 624141;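 active = spot fluorescence over background with P-value below 7% in all four replicate spots, showing protein binding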;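 also: score is binary with 100 for all four spots passing and 0 otherwise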
Target sequence (P01106 whole entry, looked up): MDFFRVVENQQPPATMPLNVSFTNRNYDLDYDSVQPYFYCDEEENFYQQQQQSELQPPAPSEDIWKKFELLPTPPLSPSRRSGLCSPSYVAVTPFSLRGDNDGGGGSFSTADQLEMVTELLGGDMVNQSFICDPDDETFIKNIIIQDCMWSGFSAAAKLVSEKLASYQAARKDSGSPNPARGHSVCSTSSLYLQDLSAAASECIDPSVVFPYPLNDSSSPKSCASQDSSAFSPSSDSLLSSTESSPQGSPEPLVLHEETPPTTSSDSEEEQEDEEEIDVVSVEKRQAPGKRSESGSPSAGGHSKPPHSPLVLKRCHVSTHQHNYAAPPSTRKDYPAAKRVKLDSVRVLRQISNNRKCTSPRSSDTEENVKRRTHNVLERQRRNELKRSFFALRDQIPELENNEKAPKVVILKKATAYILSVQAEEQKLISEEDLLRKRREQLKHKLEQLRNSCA
p53 mut binder: mutant p53 (human) binding; small molecule microarray binding, anti-GST fluorescence; calls only; 0.4% of 17,000 active; AID 624136;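 active = compounds whose four printed spots each glow above background more than chance allows, each with a p-value under 7%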
STAT3 SMM: STAT3 (human) binding; P40763; Small molecule microarray, His-STAT3 binding, anti-His fluorescence; calls only; 0.2% of 17,000 active; AID 624138;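 active = compounds whose four printed spots each show fluorescence over background unusually high for their array block, chance value under 7%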
NFkB SMM: binders of human NF-kappa-B p105; 1.3% of 17,000 active; calls only; Small molecule microarray, anti-His fluorescence binding; AID 624139; P19838;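 active = spot fluorescence over background significantly raised, with a chance value under 7% in all four replicate spots of the compound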;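 also: probe protein is his-tagged human p50 processed subunit at 1 µg/ml; raw spot fluorescence signals with no normalization applied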
Starred values were filed as active, the others as inactive; i = inactive; + = active, no number. Rows were chosen to be rich in hits. Some 2.1% of all compounds tested hit in one or more screens of this group.

SMILES	c-Myc SMM	p53 mut binder	STAT3 SMM	NFkB SMM
C[C@@H]1CN([C@H](C)CO)C(=O)c2cc(NC(=O)c3ccncc3)ccc2O[C@@H](C)CCCCO[C@H]1CN(C)C(=O)Nc1cccc2ccccc12	+	i	i	+
CC1OC(O[C@H]2CC[C@@]3(C)C(CC[C@]4(C)C3CC=C3C5CC(C)(C)CC[C@]5(C(=O)OC5OC(CO)C(OC6OC(CO)C(O)C(O)C6O)C(O)C5O)CC[C@]34C)C2(C)C)C(O)C(O)C1OC1OCC(O)(COC2OCC(O)C(OC3OCC(OC4OCC(O)(CO)C4O)C(O)C3O)C2O)C1O (stereo partly drawn)	i	i	i	i
Cc1nnc(SCC(=O)Nc2cccc(I)c2)s1	i	i	i	i
CCn1c(SCC(=O)Nc2ccccc2Br)nnc1-c1ccccc1	i	i	i	i
Cc1cc(C)nc(SCC(=O)Nc2cc([N+](=O)[O-])ccc2C)n1	i	i	i	i
COCCOC(=O)N1C(=O)[C@@]2(c3cc(C#CC4=CCCCC4)ccc31)[C@H](C(N)=O)[C@H]1C(=O)O[C@H](c3ccccc3)[C@H](c3ccccc3)N1[C@@H]2c1ccccc1OCCO	i	i	i	i
CCC1(C)Cc2ccccc2-c2nc3[nH]nc(SCC(=O)Nc4ccc(OC)c(Cl)c4)n3c(=O)c21 (stereo not drawn)	i	i	i	i
C[C@@H]1CCCCO[C@H](CN(C)C(=O)CCC(F)(F)F)[C@@H](C)CN([C@H](C)CO)C(=O)c2cc(NC(=O)c3ccncc3)ccc2O1	i	i	i	i
C[C@H](CO)N1C[C@H](C)[C@@H](CN(C)Cc2ccc(C(F)(F)F)cc2)Oc2ccc(NC(=O)Cc3cn(C)c4ccccc34)cc2CC1=O	+	i	i	+
N#Cc1cc(C#N)c(SCCN2CCOCC2)nc1N	i	+	i	i
C/C=C/C1=C(Cl)C(=O)[C@@H](O)[C@@]1(O)C(=O)OC	i	i	i	+
NC(=O)[C@@H]1[C@H]2C(=O)O[C@H](c3ccccc3)[C@H](c3ccccc3)N2[C@H](c2ccc(OCCO)cc2)[C@@]12C(=O)Nc1ccc(C#CC3(O)CCCCCC3)cc12	i	i	i	i
CN1C(=O)[C@@H]2[C@@H](CC(COc3ccccc3)=C3[C@@H](CCc4ccccc4)OB(O)C[C@@H]32)C1=O	i	i	i	i
C[C@@H]1CN([C@@H](C)CO)C(=O)c2cc(NC(=O)Nc3cccc4ccccc34)ccc2O[C@@H](C)CCCCO[C@@H]1CN(C)CC1CCCCC1	+	i	i	+
C[C@H]1CN([C@@H](C)CO)C(=O)c2cccc(NC(=O)NC3CCCCC3)c2O[C@H]1CN(C)C(=O)NC1CCCCC1	+	i	i	+
COC(=O)c1cc(Br)ccc1NC(=O)COc1ccc(C(C)(C)C)cc1	+	i	i	i
C[C@@H]1CN([C@@H](C)CO)C(=O)c2cccc(NC(=O)Nc3ccc(C(F)(F)F)cc3)c2O[C@H]1CN(C)C(=O)NC1CCCCC1	i	i	+	i
C[C@@H]1CN([C@@H](C)CO)C(=O)c2cc(NC(=O)c3ccncc3)ccc2O[C@@H](C)CCCCO[C@H]1CN(C)C(=O)Nc1cccc2ccccc12	+	i	i	+
COc1cc(OC)c(OC)cc1CN1CCN(Cc2ccccn2)CC1	+	i	i	i
O=C1O[C@H](c2ccccc2)[C@H](c2ccccc2)N2[C@H]1[C@@H](C(=O)O)[C@]1(C(=O)Nc3ccc(C#CC4(O)CCCCCC4)cc31)[C@H]2c1ccccc1OCCO	i	i	i	i
COCCOC(=O)N1C(=O)[C@@]2(c3cc(C#CC4=CCCCC4)ccc31)[C@H](C(=O)N1CCN(c3ncccn3)CC1)[C@H]1C(=O)O[C@H](c3ccccc3)[C@H](c3ccccc3)N1[C@@H]2c1ccccc1OCCO	i	i	i	+
C[C@H]1CCCCO[C@@H](CN(C)C(=O)C2CCCCC2)[C@@H](C)CN([C@@H](C)CO)C(=O)c2cc(NC(=O)c3ccncc3)ccc2O1	i	i	i	i
COc1cc(/C=C/c2cc(O)cc(O)c2)ccc1O[C@@H]1O[C@H](CO)[C@@H](O)[C@H](O)[C@H]1O	i	i	i	i
Cc1ccc(OCC(=O)Nc2ccccc2N2CCN(S(C)(=O)=O)CC2)cc1	i	i	i	i
CCCN(C)C[C@@H]1OCCCC[C@@H](C)Oc2ccc(NC(=O)Nc3cccc4ccccc34)cc2C(=O)N([C@H](C)CO)C[C@@H]1C	+	i	i	+
SMILES	c-Myc SMM	p53 mut binder	STAT3 SMM	NFkB SMM
C[C@@H]1CN([C@@H](C)CO)C(=O)c2cc(NC(=O)CCC(F)(F)F)ccc2O[C@@H](C)CCCCO[C@H]1CN(C)C(=O)CCC(F)(F)F	i	i	i	+
Cn1c(=O)oc2cc(S(=O)(=O)NCCC(=O)O)ccc21	i	i	i	i
O=[N+]([O-])c1ccc(NCCNCCO)cc1	i	+	i	i
Clc1ccc(CSc2nnc(-c3ccco3)n2Cc2ccco2)c(Cl)c1	i	+	i	i
C[C@H](CO)N1C[C@H](C)[C@H](CN(C)C(=O)c2ccccc2)OCCCC[C@H](C)Oc2ccc(NC(=O)Nc3ccc4c(c3)OCO4)cc2C1=O	+	+	i	i
C[C@H](CO)N1C[C@H](C)[C@@H](CN(C)CC2CCCCC2)OCCCC[C@H](C)Oc2ccc(NC(=O)Nc3cccc4ccccc34)cc2C1=O	i	i	i	+
O=[N+]([O-])c1ncn(Cc2ccccn2)n1	i	i	i	i
CO[C@H]1/C=C\O[C@@]2(C)Oc3c(C)c(O)c4c(O)c(c(/C=N/N5CCN(C)CC5)c(O)c4c3C2=O)NC(=O)/C(C)=C\C=C[C@H](C)[C@H](O)[C@@H](C)[C@@H](O)[C@@H](C)[C@H](OC(C)=O)[C@@H]1C	i	i	i	i
O=C(O)C1=C[C@H](c2ccc(C(F)(F)F)cc2)C[C@H](OCCCCO)O1	i	i	+	i
c1ccc(-c2cn3c4ccccc4n(CCN4CCOCC4)c3n2)cc1	+	i	i	i
COc1ccccc1NC(=O)C(CCS(C)(=O)=O)N1C(=O)c2ccc(Br)cc2C1=O (stereo not drawn)	i	i	i	i
CCCN(C)C[C@H]1OCCCC[C@H](C)Oc2ccc(NS(=O)(=O)c3ccc(OC)cc3)cc2C(=O)N([C@H](C)CO)C[C@H]1C	i	+	i	i
Cc1ccc([N+](=O)[O-])cc1NC(=O)CCN1C(=O)c2ccccc2C1=O	i	i	i	i
C[C@@H]1CN([C@@H](C)CO)C(=O)c2cc(NC(=O)Nc3ccc4c(c3)OCO4)ccc2O[C@H]1CN(C)CC1CCCCC1	i	i	i	+
COc1cc(Br)c(S(=O)(=O)NCCOc2ccc(C(C)(C)C)cc2)cc1OC	i	i	i	i
CC(C)(C)[C@@H]1C=C(C(=O)O)O[C@H](OCc2ccc(CO)cc2)C1	i	i	i	+
C[C@@H]1CN([C@@H](C)CO)C(=O)c2cc(NC(=O)Nc3ccc(F)cc3)ccc2O[C@@H](C)CCCCO[C@H]1CN(C)C(=O)c1ccccc1	i	i	i	i

Screens as filed in PubChem.
